Records with an inconclusive call do not appear. Calls of active or inactive are those of the source. The calls were made as follows, unless noted: active = hit-call score of the fitted dose curve at least 0.9, where 1 is the maximum; inactive = score below 0.9.
Columns and labels:
[1] = molecular target: human Retinoid X Receptor beta (RXRb), RXRB (gene 6257) (UniProt P28702); assay: ATG_RXRb_TRANS: Attagene TRANS-FACTORIAL HepG2 Assay for human Retinoid X Receptor beta (RXRb) (AID 2283013; active = hit-call score of the fitted dose curve at least 0.9, where 1 is the maximum)
Sequence of human Retinoid X Receptor beta (RXRb), RXRB (gene 6257) (P28702 whole entry, looked up, the tested form may be a part): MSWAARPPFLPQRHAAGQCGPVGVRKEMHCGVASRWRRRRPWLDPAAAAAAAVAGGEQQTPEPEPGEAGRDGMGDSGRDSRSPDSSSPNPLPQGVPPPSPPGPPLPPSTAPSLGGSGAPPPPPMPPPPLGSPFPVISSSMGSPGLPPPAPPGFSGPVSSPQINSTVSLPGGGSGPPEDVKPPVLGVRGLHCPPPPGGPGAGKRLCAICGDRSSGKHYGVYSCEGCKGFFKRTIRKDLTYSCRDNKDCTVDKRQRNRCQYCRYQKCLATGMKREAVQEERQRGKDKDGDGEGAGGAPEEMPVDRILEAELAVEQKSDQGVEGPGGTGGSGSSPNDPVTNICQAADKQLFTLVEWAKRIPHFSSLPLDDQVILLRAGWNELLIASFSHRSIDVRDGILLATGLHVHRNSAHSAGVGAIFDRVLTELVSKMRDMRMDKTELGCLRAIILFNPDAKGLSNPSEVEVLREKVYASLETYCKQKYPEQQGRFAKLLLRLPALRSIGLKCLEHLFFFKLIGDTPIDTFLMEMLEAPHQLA
How it was run: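 Chimeric receptor-Gal4 activity was assessed in transiently transfected human HepG2 cells after 24 h exposure. Transcripts from GAL4-UAS reporters were quantified by fluorescent RT-PCR and capillary electrophoresis, with DMSO as negative control and baseline.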

[2] = read-out: E-selectin (Homo sapiens) (UniProt P16581); assay: BSK_3C_Eselectin: BioMAP Diversity Plus: 3C Assay for Eselectin Biomarker Activity (AID 2283015); conditions: primary human endothelial cells (HUVEC); actives raise or lower the signal
How it was run: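 HUVEC, 3C stimulation; compound exposure 24 h; E-selectin by ELISA; gain- or loss-of-signal fitted bidirectionally vs DMSO baseline.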

[3] = read-out: Interleukin-1 alpha (IL1a), IL1A (gene 3552); assay: BSK_BE3C_IL1a: BioMAP Diversity Plus: BE3C Assay for Interleukin-1 alpha (IL1a) Biomarker Activity (AID 2283016); conditions: primary human bronchial epithelial cells; actives raise or lower the signal
How it was run: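 Signal from IL-1a ELISA, taken 24 h after chemical dosing of human bronchial epithelial cells, is compared with DMSO as baseline using bidirectional curve fitting.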

[4] = read-out: Monocyte Chemoattractant Protein-1 (MCP1), CCL2 (gene 6347); assay: BSK_3C_MCP1: BioMAP Diversity Plus: 3C Assay for Monocyte Chemoattractant Protein-1 (MCP1) Biomarker Activity (AID 2283017); conditions: primary human endothelial cells (HUVEC); actives raise or lower the signal
How it was run: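 HUVEC, 3C system; 24 h chemical exposure; MCP-1 by ELISA; bidirectional curve fit vs DMSO baseline.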

[5] = read-out: Monocyte Chemoattractant Protein-1 (MCP1), CCL2 (gene 6347); assay: BSK_4H_MCP1: BioMAP Diversity Plus: 4H Assay for Monocyte Chemoattractant Protein-1 (MCP1) Biomarker Activity (AID 2283018); conditions: primary human endothelial cells (HUVEC); actives raise or lower the signal
How it was run: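 Endothelial cells from umbilical vein were treated with test chemical, then after 24 h MCP-1 levels were quantified by ELISA; endpoint values came from bidirectional fitting with DMSO as baseline of activity.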

[6] = read-out: Human Leukocyte Antigen - DR isotype (HLADR), HLA-DRA (gene 3122); assay: BSK_3C_HLADR: BioMAP Diversity Plus: 3C Assay for Human Leukocyte Antigen - DR isotype (HLADR) Biomarker Activity (AID 2283019); conditions: primary human endothelial cells (HUVEC); actives raise or lower the signal
How it was run: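 HUVEC, 3C stimulation, 24 h post-dose; HLA-DR by ELISA; bidirectional curve fit vs DMSO baseline; gain or loss of signal scored.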

[7] = read-out: Interleukin-8 (IL8), CXCL8 (gene 3576); assay: BSK_3C_IL8: BioMAP Diversity Plus: 3C Assay for Interleukin-8 (IL8) Biomarker Activity (AID 2283020); conditions: primary human endothelial cells (HUVEC); actives raise or lower the signal
How it was run: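 Endothelial primary cells of human umbilical vein origin are dosed with chemical; after 24 h the IL-8 biomarker is measured by ELISA, and concentration–response is fitted in both directions versus DMSO.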

[8] = read-out: Monokine induced gamma interferon (MIG), CXCL9 (gene 4283); assay: BSK_3C_MIG: BioMAP Diversity Plus: 3C Assay for Monokine induced gamma interferon (MIG) Biomarker Activity (AID 2283021); conditions: primary human endothelial cells (HUVEC); actives raise or lower the signal
How it was run: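 Endothelial primary cells (human umbilical vein) are dosed with test chemical in the 3C system. MIG levels are measured by ELISA at 24 h and fitted in both directions relative to DMSO.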

[9] = BSK_3C_SRB: Viability Assessment in the BioMAP Diversity Plus: 3C Assay (AID 2283023); conditions: primary human endothelial cells (HUVEC);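 also: fitted both ways against DMSO so a hit may be signal rise or drop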
How it was run: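 HUVEC, 24 h post-dose; 10% TCA fix, 0.1% SRB stain, A560 nm. Bidirectional curve fit vs DMSO negative control.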

[10] = read-out: Matrix Metallopeptidase 1 (MMP1), MMP1 (gene 4312); assay: BSK_BE3C_MMP1: BioMAP Diversity Plus: BE3C Assay for Matrix Metallopeptidase 1 (MMP1) Biomarker Activity (AID 2283024); conditions: primary human bronchial epithelial cells; actives raise or lower the signal
How it was run: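 MMP1 signal, measured by ELISA after a 24 h chemical exposure of human primary bronchial epithelial cells, is analysed with bidirectional fitting using DMSO as negative control.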

[11] = BSK_3C_Vis: BioMAP Diversity Plus: 3C Assay for Morphology Visualization (AID 2283025); conditions: primary human endothelial cells (HUVEC);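 also: fitted both ways so gain or loss versus DMSO counts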
How it was run: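 Morphology read by light microscopy serves as a background control for the multiplexed 3C assay in human umbilical vein endothelial cells, taken 24 h after dosing, with DMSO as the negative control and bidirectional curve fitting.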

[12] = read-out: Pselectin, SELP (gene 6403); assay: BSK_4H_Pselectin: BioMAP Diversity Plus: 4H Assay for Pselectin Biomarker Activity (AID 2283026); conditions: primary human endothelial cells (HUVEC); actives raise or lower the signal
How it was run: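 Endothelial primary cells (human umbilical vein) are dosed, incubated 24 h, and assayed for surface P-selectin by ELISA; responses in either direction are fitted relative to the DMSO negative control.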

[13] = BSK_4H_SRB: Viability Assessment in the BioMAP Diversity Plus: 4H Assay (AID 2283027); conditions: primary human endothelial cells (HUVEC);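 also: cells exposed to compound for 24 h before staining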;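 as to AC50: curves fitted both ways versus DMSO so AC50 may be loss or gain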
How it was run: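 HUVEC, 24 h post-dose; 10% TCA fix, 0.1% SRB stain, A560 nm. Total protein = overt cytotoxicity, parallel to biomarker read. Bidirectional fit vs DMSO baseline.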

[14] = BSK_BE3C_SRB: Viability Assessment in the BioMAP Diversity Plus: BE3C Assay (AID 2283028); conditions: primary human bronchial epithelial cells;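 as to AC50: fitted both ways so AC50 may mark signal gain or loss versus DMSO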
How it was run: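 Primary human bronchial epithelium; chemical dosing, 24 h; 10% TCA fix, 0.1% SRB stain, A560; bidirectional fit vs DMSO baseline.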

[15] = read-out: Thrombomodulin, THBD (gene 7056); assay: BSK_3C_Thrombomodulin: BioMAP Diversity Plus: 3C Assay for Thrombomodulin Biomarker Activity (AID 2283029); conditions: primary human endothelial cells (HUVEC); actives raise or lower the signal
How it was run: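 Endothelial cells from umbilical vein are dosed with test chemical and incubated 24 h. Thrombomodulin is then quantified by ELISA, with DMSO serving as negative control and activity baseline.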

[16] = read-out: Urokinase-type plasminogen activator receptor (uPAR), PLAUR (gene 5329); assay: BSK_4H_uPAR: BioMAP Diversity Plus: 4H Assay for Urokinase-type plasminogen activator receptor (uPAR) Biomarker Activity (AID 2283030); conditions: primary human endothelial cells (HUVEC); actives raise or lower the signal
How it was run: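 HUVEC, 24 h post-dose; uPAR by ELISA; bidirectional fit vs DMSO baseline.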

[17] = molecular target: human RAR-related Orphan Receptor gamma (RORg), RORC (gene 6097) (UniProt P51449); assay: ATG_RORg_TRANS: Attagene TRANS-FACTORIAL HepG2 Assay for human RAR-related Orphan Receptor gamma (RORg) (AID 2283011; active = hit-call score of the fitted dose curve at least 0.9, where 1 is the maximum)
Sequence of human RAR-related Orphan Receptor gamma (RORg), RORC (gene 6097) (P51449 whole entry, looked up, the tested form may be a part): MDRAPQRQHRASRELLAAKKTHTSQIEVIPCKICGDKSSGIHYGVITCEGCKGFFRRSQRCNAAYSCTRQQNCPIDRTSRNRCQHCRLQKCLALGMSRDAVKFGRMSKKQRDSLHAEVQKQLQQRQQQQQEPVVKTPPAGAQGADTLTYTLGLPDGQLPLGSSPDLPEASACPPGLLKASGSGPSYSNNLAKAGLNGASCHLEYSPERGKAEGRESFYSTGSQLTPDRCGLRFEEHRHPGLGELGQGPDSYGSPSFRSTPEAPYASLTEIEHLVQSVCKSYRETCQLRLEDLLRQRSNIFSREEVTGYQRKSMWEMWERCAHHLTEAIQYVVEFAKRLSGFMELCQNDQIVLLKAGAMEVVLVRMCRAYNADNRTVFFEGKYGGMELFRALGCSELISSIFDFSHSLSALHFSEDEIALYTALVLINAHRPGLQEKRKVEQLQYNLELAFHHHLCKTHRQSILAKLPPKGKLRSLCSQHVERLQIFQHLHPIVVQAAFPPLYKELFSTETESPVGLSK
How it was run: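 Transient MRTU transfection of HepG2 (TRANS format, exogenous NR-Gal4 chimera). 24 h dosing. Total RNA → oligo(dT) RT → PCR → 6-FAM labelling → HpaI cut → CE. Gain vs DMSO.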

[18] = molecular target: Retinoic acid receptor RXR-alpha (Homo sapiens) (UniProt P19793); assay: ATG_RXRa_TRANS: Attagene TRANS-FACTORIAL HepG2 Assay for human Retinoid X Receptor alpha (RXRa) (AID 2283012; active = hit-call score of the fitted dose curve at least 0.9, where 1 is the maximum)
Sequence of Retinoic acid receptor RXR-alpha (Homo sapiens) (P19793 whole entry, looked up, the tested form may be a part): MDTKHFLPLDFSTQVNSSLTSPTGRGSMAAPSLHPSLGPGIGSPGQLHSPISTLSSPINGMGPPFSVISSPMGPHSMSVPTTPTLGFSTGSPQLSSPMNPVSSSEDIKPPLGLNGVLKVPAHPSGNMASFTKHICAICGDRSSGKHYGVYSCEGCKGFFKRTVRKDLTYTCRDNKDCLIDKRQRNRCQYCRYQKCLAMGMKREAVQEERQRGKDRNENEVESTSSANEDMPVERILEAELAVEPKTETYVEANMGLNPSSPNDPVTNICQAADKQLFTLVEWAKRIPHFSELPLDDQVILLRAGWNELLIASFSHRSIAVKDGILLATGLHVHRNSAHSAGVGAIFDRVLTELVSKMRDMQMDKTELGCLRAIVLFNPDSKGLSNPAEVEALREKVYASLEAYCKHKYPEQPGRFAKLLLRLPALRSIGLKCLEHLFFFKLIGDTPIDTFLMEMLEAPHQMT
How it was run: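 Measures exogenous chimeric NR-GAL4 activity in transfected HepG2 liver cells after 24 h of dosing. Induced reporter mRNA was detected by RT-PCR with capillary electrophoresis, and gain of signal was analysed against DMSO.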

[19] = molecular target: human Vitamin D Receptor (VDR), VDR (gene 7421) (UniProt P11473); assay: ATG_VDR_TRANS: Attagene TRANS-FACTORIAL HepG2 Assay for human Vitamin D Receptor (VDR) (AID 2283022; active = hit-call score of the fitted dose curve at least 0.9, where 1 is the maximum)
Sequence of human Vitamin D Receptor (VDR), VDR (gene 7421) (P11473 whole entry, looked up, the tested form may be a part): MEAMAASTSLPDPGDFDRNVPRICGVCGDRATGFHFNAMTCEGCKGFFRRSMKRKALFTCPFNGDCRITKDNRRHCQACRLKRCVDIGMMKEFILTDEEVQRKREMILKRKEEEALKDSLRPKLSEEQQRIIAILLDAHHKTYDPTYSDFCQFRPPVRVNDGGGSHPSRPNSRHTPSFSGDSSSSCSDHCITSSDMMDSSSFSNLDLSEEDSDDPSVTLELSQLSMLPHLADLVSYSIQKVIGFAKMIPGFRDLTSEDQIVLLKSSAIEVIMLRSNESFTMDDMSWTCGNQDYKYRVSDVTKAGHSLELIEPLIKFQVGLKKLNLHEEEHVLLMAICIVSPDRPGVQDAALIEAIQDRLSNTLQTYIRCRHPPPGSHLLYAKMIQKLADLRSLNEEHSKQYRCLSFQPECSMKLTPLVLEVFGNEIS
How it was run: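 RT-PCR/capillary electrophoresis read-out of reporter mRNA induction in transiently transfected HepG2; 24 h dosing; chimeric NR-Gal4 (TRANS format); gain-of-signal fit against DMSO baseline.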

[20] = molecular target: human Thyroid Receptor alpha (THRa1), THRA (gene 7067) (UniProt P10827); assay: ATG_THRa1_TRANS: Attagene TRANS-FACTORIAL HepG2 Assay for human Thyroid Receptor alpha (THRa1) (AID 2283014; active = hit-call score of the fitted dose curve at least 0.9, where 1 is the maximum)
Sequence of human Thyroid Receptor alpha (THRa1), THRA (gene 7067) (P10827 whole entry, looked up, the tested form may be a part): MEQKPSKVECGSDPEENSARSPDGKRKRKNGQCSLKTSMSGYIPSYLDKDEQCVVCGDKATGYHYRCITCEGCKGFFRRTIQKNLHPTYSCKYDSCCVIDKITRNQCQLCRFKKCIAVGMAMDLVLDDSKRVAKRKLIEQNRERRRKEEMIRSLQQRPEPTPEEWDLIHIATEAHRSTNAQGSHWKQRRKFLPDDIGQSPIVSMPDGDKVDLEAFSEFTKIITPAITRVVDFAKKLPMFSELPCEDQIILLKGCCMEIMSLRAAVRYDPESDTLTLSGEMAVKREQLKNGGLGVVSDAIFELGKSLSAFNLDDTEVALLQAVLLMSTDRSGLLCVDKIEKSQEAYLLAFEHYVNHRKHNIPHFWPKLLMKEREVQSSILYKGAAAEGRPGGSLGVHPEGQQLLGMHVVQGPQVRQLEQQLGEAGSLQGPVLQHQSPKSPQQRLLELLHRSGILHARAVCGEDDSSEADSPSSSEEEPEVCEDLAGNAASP
How it was run: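 Transient HepG2 transfection, NR-Gal4 chimera driving GAL4-UAS reporters; 24 h compound exposure; total RNA, oligo(dT) RT, PCR, fluorescent primer extension, capillary electrophoresis. Upward direction vs DMSO control.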

Measured: AC50

Sequence of E-selectin (Homo sapiens) (P16581 whole entry, looked up): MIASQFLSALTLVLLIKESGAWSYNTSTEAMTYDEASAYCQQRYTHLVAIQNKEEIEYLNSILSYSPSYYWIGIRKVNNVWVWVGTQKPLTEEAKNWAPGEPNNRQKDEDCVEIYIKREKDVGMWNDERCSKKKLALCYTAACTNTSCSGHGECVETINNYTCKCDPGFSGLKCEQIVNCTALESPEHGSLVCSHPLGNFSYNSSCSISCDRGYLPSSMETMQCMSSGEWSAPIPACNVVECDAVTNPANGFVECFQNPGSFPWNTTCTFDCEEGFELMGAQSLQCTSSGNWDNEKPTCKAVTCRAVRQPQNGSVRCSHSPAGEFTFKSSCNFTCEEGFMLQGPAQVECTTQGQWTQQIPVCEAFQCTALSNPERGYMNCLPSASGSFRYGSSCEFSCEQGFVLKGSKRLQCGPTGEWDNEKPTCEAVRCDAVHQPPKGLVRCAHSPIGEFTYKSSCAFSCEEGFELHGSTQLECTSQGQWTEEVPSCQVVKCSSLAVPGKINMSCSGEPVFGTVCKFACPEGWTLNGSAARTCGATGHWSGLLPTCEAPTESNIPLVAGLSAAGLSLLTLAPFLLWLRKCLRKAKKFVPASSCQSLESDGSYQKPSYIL

CCON=C(CC)C1=C(O)CC(c2c(C)cc(C)cc2C)CC1=O (centres undefined)
not listed: [17] | [18] | [19] | [20]
inactive: all other assays above

CNC(=S)S
active: [2] 12.8 µM | [6] 20 µM | [9] 13.3 µM | [11] 13.2 µM | [13] 20 µM
not listed: [20]
inactive: all other assays above

Cc1ccc(-c2c(Cl)nc(C#N)n2S(=O)(=O)N(C)C)cc1
inactive: [17] | [18] | [20] | [3] | [8] | [19] | [10] | [15]
active: [2] 15.8 µM | [4] 26.3 µM | [5] 20 µM | [6] 20 µM | [7] 15.8 µM | [9] 26.1 µM | [11] 15.2 µM | [12] 17.7 µM | [13] 25.5 µM | [14] 27.4 µM | [16] 14.7 µM

Source: PubChem BioAssay (EPA / NIEHS)
